Screens from PubChem.
The sample as a whole holds a higher share of hits than the screen did.
12-LOX inh – ALOX12 (human) lipoxygenase inhibition | P18054 | purified 12hLO, xylenol orange hydroperoxide absorbance | Potency, µM (series often up to 108 µM), for the others: at the highest dose activity change, negative = inhibition, usual class: inhibitors | actives 1.1% (n = 580,000); also: potency is read from the fitted curve at half-maximal effect
Target sequence (P18054 whole entry, looked up): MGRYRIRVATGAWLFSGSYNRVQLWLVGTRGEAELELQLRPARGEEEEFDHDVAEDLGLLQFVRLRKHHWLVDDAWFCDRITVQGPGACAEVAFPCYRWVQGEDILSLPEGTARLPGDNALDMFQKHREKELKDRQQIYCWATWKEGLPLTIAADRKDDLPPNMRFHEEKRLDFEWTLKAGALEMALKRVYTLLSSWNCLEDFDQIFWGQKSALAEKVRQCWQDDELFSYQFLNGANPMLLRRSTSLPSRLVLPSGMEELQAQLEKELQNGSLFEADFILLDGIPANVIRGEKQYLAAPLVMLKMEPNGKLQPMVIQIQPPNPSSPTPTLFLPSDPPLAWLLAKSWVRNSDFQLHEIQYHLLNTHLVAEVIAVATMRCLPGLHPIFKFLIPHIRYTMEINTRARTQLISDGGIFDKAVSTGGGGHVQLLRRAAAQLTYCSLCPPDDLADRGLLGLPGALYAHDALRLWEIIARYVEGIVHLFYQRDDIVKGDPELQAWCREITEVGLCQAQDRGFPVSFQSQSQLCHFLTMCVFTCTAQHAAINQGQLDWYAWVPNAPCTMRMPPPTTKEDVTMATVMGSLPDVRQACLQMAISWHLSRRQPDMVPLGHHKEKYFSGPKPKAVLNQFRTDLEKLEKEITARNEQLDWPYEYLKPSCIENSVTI
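Hydroperoxide product was detected by ferrous iron/xylenol orange as the 573 to 405 nm absorbance ratio. Arachidonic acid at 40 uM (final) was turned over for 30 min at room temperature by 150 nM human 12hLO, pH 7.0 Hepes buffer, after 15 min compound preincubation.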
IL-1B inflam inh – blocks inflammasome-driven IL-1 beta release | activity change, % at 57.5 µM | THP-1 LPS/ATP IL-1B secretion, AlphaLISA, 16 h; active compounds read low | actives 4.7% (n = 360,000); in the data active = activity change below about -50%; inconclusive = mostly about -30% to -49%
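Secreted IL-1B measured by AlphaLISA bead assay after 16 h compound exposure of THP-1 cells; compounds (final up to 57.5 uM) added 1 h before LPS (250 ng/mL) and ATP (1.25 mM) stimulation; lower signal means less secretion.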
DT40 TDP1 no CPT – qHTS for Inhibitors of human tyrosyl-DNA phosphodiesterase 1 (TDP1): qHTS in cells in absence of CPT; DT40 Tdp1-/- hTDP1 cells, no CPT, ATP luminescence, 48 h; Potency, µM (doses to about 46.2 µM), for the others: top-dose activity change, negative = growth inhibition, most hits filed as inhibitors; actives 15% (n = 420,000); also: potency is read from the fitted curve at half-maximal effect; nearly all actives have a fitted effect of over 55% in size
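Seeded 400 DT40-hTDP1 cells/well (vehicle DMSO, no 20 nM CPT); pinned compounds; ≥48 hr at 37 °C; CellTiter-Glo luminescence as viability measure.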
DT40 TDP1 CPT – DT40-hTDP1 cell growth loss with CPT; chicken DT40 Tdp1-/-;hTDP1 cells + 20 nM CPT, ATP luminescence, 48 h; Potency, µM (titrated, usually from 46.2 µM), for inactives: top-dose activity change, negative = growth inhibition, usual class: inhibitors; actives 12% (n = 420,000); also: potency is read from the fitted curve at half-maximal effect; nearly all actives have a fitted effect of over 55% in size
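Cell growth measured by CellTiter-Glo luminescence after a minimum 48 h, 37 C compound exposure with 20 nM CPT in Tdp1-knockout DT40 cells stably expressing hTDP1, seeded 400/well; qHTS titration format.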
HT1080 IDH1KD tx – HT-1080 IDH1 knockdown cell toxicity (counter line); actives 2% (n = 360,000); HT-1080 IDH1 knockdown viability, ATP luminescence, 48 h; Potency, µM (titrated, usually from 46.1 µM), without a hit: top-dose activity, negative = toxicity, hits mostly cytotoxic;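 also: potency is read from the fitted curve at half-maximal effect; 0% = DMSO wells and -100% = cell-free medium wells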
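% activity derives from luminescence (CellTiter-Glo), normalised to DMSO and no-cell wells. HT-1080-IDH1KD cells, 750/well, had 48 h compound exposure at 37 °C.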
HT1080-NT tox – kills 2HG-producing HT-1080-NT fibrosarcoma cells | actives 1.6% (n = 360,000) | Potency, µM (series often up to 46.1 µM), without a hit: at the highest dose activity, negative = less viability, hits mostly cytotoxic | HT-1080-NT fibrosarcoma viability, CellTiter-Glo ATP luminescence, 48 h;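 also: NT is the 2HG producing partner of a matched IDH1 knockdown line; potency is read from the fitted curve at half-maximal effect; 0% = DMSO-treated cells and -100% = media-only wells without cells; nearly all actives have a fitted effect of over 55% in size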
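A 48-hour cytotoxicity screen used HT-1080-NT cells plated 2 hours before compound delivery. ATP-based CellTiter-Glo luminescence measured viability, normalized to DMSO and no-cell controls.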
Starred values were filed as active, the others as inactive; ? = inconclusive; / = not tested or not shown; [ ] = dose if it differs, or a comment. Unless noted, calls follow the shape of the dose curve; as a rule, active = well fitted curve in the direction sought with a large enough effect; inconclusive = small, poorly fitted or top-dose-only effect, or another doubt; inactive = no such curve, though single readings can be large; an effect the other way counts as inactive or inconclusive. Unless noted, % is scaled to controls: 0 for no effect and ±100 for the full control effect.

SMILES	12-LOX inh	IL-1B inflam inh	DT40 TDP1 no CPT	DT40 TDP1 CPT	HT1080 IDH1KD tx	HT1080-NT tox
Cc1c(O)cccc1C(=O)N1CCCC2(C1)C(=O)N(C)c1ccccc12 (stereo unspecified)	15.1%	/	/	/	/	/
Cc1ccc(-c2nc(CS(=O)CC(=O)NCc3ccc4c(c3)OCO4)c(C)o2)cc1 (stereo unspecified)	/	-12.4	16.4µM*	?	-4.8%	-0.7%
COc1cc(CCC(C)=O)ccc1O	-6.1%[176 µM]	/	/	/	/	/
CC(Oc1cc2oc(=O)cc(-c3ccccc3)c2cc1Cl)C(=O)NCc1ccccn1 (stereo unspecified)	-3.3%	/	/	/	/	/
O=CNC12CC3CCC(CC(C3)C1)C2	16.6%	/	/	/	/	/
Cc1cccc(N2CCN(C(=O)c3ccc(CS(=O)c4cccc(Cl)c4)o3)CC2)c1C (stereo unspecified)	?	/	0.92µM*	0.82µM*	/	/
CC(C(=O)Nc1nc(-c2ccc(F)c(F)c2)cs1)N1C(=O)C2CC=CCC2C1=O (stereo unspecified)	41.5%	-4.0	23.1µM*	?	2.0%	2.1%
O=C1CC(Sc2nnnn2-c2ccccc2)C(=O)N1c1cccc(Cl)c1 (stereo unspecified)	115.5%	-7.2	3.66µM*	1.3µM*	?	?
O=C(Nc1ccc(Cl)c(S(=O)(=O)N2CCOCC2)c1)c1cn2ccccc2n1	-8.2%	34.3	?	-14.4%	21.4%	4.9%
COC(=O)c1ccccc1NC(=O)c1cc2cc(C)ccc2n1C	-9.6%	/	5.8µM*	6.51µM*	/	/
CCC(CO)Oc1cc(NCc2ccccc2F)c2ncn(C(C)C)c2c1 (stereo unspecified)	4.0%	30.1	16.4µM*	20.6µM*	-2.5%	-8.2%
COc1ccc(C2=CC(c3c(C)nn(-c4ccccc4)c3Cl)n3nnnc3N2)cc1OC (stereo unspecified)	0.0%	-67.2*	14.6µM*	?	?	?
CN(C(=O)CSc1nnc(-c2ccccc2)c(-c2ccccc2)n1)C1CCS(=O)(=O)C1 (stereo unspecified)	-11.9%	5.4	20.6µM*	16.4µM*	5.0%	11.8%
Cc1cccc(OCC(=O)NCc2nnc3c(-c4nc(C)no4)cccn23)c1	99.0%	/	/	/	/	/
Cc1ccc(NC(=O)Cn2c(=O)n(Cc3ccc4c(c3)OCO4)c(=O)c3ccc(C(=O)NC4CCCCC4)cc32)c(C)c1	-9.8%	/	?	2.06µM*	/	/
O=C(NNC(=S)NC(=O)c1ccccc1)c1ccc([N+](=O)[O-])cc1	?	46.6	11.6µM*	13µM*	-26.9%	-29.6%
COc1ccc(OC)c2c(=O)cc(C(=O)O)[nH]c12	?	-6.1	0.6%	5.4%	7.1%	10.4%
O=C(c1ccc2ccccc2n1)N(Cc1cccs1)C1CC1	-5.6%	/	/	/	/	/
c1ccc(Cc2nc(-c3ccccn3)no2)cc1	12.9%	-22.6	-0.3%	-0.2%	6.2%	-4.6%
O=C(NCC(c1ccc2c(c1)OCO2)N1CCN(c2ccc(F)cc2)CC1)c1cccc([N+](=O)[O-])c1 (stereo unspecified)	-25.5%	/	6.51µM*	6.51µM*	/	/
COc1cccc(/C=C(\C#N)C(=O)Nc2ccccc2C(F)(F)F)c1OCc1ccc(F)cc1	7.6%	/	/	/	/	/
Cc1ccc(S(=O)(=O)n2c3ccccc3c3nc(C)sc32)cc1	-27.8%	/	/	/	/	/
Cn1cccc1C(=O)C(=O)Nc1ccc(F)c(F)c1	-4.1%	0.4	-0.9%	-3.2%	11.9%	10.1%
Cc1ccc(/C=c2\sc3nc(-c4ccco4)nn3c2=O)o1	/	17.6	23.1µM*	-73.2%	-9.1%	-14.4%
COc1ccc(N(C(=O)c2snc(C(N)=O)c2N)C(C(=O)NCc2ccc(F)cc2)c2ccc(O)cc2)cc1 (stereo unspecified)	-21.7%	-88.0*	?	?	?	-26.3%
CCn1cnc2sc(C(=O)N(Cc3ccc(N(C)C)cc3)Cc3ccco3)c(C)c2c1=O	6.1%	-75.9*	?	?	-6.2%	-5.8%
COc1ccccc1C(=O)Nc1ccc(S(=O)(=O)N2CCN(C)CC2)cc1	?	0.5	-7.1%	-8.0%	-6.4%	-11.1%
COc1ccc(CN(C)C(=O)c2ccc(Oc3ccccc3)cc2)cc1F	1.8%	-74.1*	?	-27.4%	-6.2%	-19.8%
